# Screening data: PubChem, National Center for Advancing Translational Sciences (NCATS)
# Sm TGR block – blocks Schistosoma mansoni thioredoxin glutathione reductase; Q962Y6; purified TGR, DTNB reduction, TNB absorbance 405 nm; Potency, µM (titrated, usually from 114 µM), for inactives: top-dose activity change, negative = inhibition, usual class: inhibitors; 360,000 compounds, 3% hits; note: potency is the fitted concentration of half-maximal effect; % is set by controls: 0 for no effect and ±100 for the full control effect; nearly all actives have a fitted effect of over 60% in size
#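 TGR 20 nM + NADPH 100 uM (dispensed conc.), cpd preinc 15 min RT; start with NADPH (500 uM addition) then DTNB (15 mM addition). Kinetic TNB absorbance, 405 nm filter. Four-parameter Hill fit across titration.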
# LmPK inhibitor – LmPK (Leishmania mexicana) enzyme inhibition; purified LmPK, Kinase-Glo ATP luminescence, 1 h; Potency, µM (doses to about 57.5 µM), without a hit: top-dose activity change, negative = inhibition, usual class: inhibitors; 290,000 compounds, 0.37% hits; AID 1721; note: potency is the fitted concentration of half-maximal effect; % is set by controls: 0 for no effect and ±100 for the full control effect
# Target sequence (Q27686 whole entry, looked up): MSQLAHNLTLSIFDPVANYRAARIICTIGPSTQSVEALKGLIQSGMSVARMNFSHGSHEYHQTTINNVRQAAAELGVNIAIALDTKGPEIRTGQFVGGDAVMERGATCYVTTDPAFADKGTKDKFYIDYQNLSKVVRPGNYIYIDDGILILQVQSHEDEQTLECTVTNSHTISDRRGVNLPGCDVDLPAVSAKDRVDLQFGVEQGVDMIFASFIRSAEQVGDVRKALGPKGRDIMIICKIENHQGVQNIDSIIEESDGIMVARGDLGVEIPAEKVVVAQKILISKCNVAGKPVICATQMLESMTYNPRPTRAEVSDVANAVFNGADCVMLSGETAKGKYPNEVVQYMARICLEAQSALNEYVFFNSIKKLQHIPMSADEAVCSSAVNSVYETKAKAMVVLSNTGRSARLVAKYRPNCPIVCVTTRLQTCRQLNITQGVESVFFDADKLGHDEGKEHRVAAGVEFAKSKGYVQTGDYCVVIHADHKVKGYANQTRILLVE
#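 qHTS format; LmPK 0.1 nM; substrates PEP 0.5 mM and ADP 0.1 mM. One-hour room-temperature incubation, then coupled luciferase luminescence; 0.5 nM enzyme wells mark activation.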
# Shiga inhibitor – Shiga toxin inhibition | Vero cells, Shiga toxin protein synthesis inhibition reporter | 290,000 compounds, 9.2% hits | inhibition, % at 38.7 µM; in the data active = inhibition mostly above about 28%, no sharp cut-off; inactive = mostly below about 43%; note: 0% is about no effect
# Giardia FBPA inh – Giardia lamblia aldolase inhibition | 290,000 compounds, 0.71% hits | Potency, µM (highest dose often 59.6 µM), inactives show at the highest dose activity, negative = inhibition, actives largely listed as inhibitors | A8B2U2 | purified Giardia FBPA; note: potency is the fitted concentration of half-maximal effect; % is set by controls: 0 for no effect and ±100 for the full control effect; nearly all actives have a fitted effect of over 55% in size
#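 Giardia FBPA (40 nM reagent) was preincubated 10 min at RT with compound (up to 57.5 uM final), then substrate plus GAPDH/TPI/NAD/arsenate coupling system with diaphorase/resazurin was added; resorufin fluorescence (525/598 nm) was read after 20 min.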
# Cycloheximide cs – counter-screen for Shiga toxin inhibitors: cycloheximide protein synthesis inhibition | max response, % | cell reporter, cycloheximide protein synthesis inhibition counterscreen | 300,000 compounds, 12% hits; in the data active = max response mostly above about 13%, no sharp cut-off; inactive = mostly below about 14%; note: read at 38.3 µM for the half of the compounds with a filed dose; 0% is about no effect
# TbPYK inhibitor – T. brucei pyruvate kinase inhibition. Q57TT1. TbPYK enzyme, Kinase-Glo Plus ATP luminescence, 45 min. Potency, µM (series often up to 76.8 µM), for inactives: top-dose activity, negative = inhibition, actives largely listed as inhibitors. 410,000 compounds, 0.12% hits. AID 624173; note: potency is the fitted concentration of half-maximal effect; % is set by controls: 0 for no effect and ±100 for the full control effect; nearly all actives have a fitted effect of over 50% in size
#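 Readout: single end-point luminescence (Kinase-Glo Plus, 10 min). Reaction conditions were TbPYK/substrate plus 130 uM ADP, 45 min at RT, pH 7.2 TEA buffer. No-enzyme wells served as controls, and data were normalized before concentration-response fitting.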
# An asterisk follows results filed as active; u = inconclusive; x = no result given; + = active, no number; [ ] = dose if it differs, or a comment. The full list was thinned out, with hits kept by preference. Unless noted, calls come from the whole dose curve; as a rule, active = well fitted curve in the direction sought with a large enough effect; inconclusive = small, poorly fitted or top-dose-only effect, or another doubt; inactive = no such curve, though single readings can be large; an effect the other way counts as inactive or inconclusive.
SMILES,Sm TGR block,LmPK inhibitor,Shiga inhibitor,Giardia FBPA inh,Cycloheximide cs,TbPYK inhibitor
O=C1CN(C(=O)COc2ccccc2F)c2ccccc2N1,-10.6%,-2.8%,15.2,1.5%,-5.6,-8.1%
C#CCN(C[C@H]1[C@H](OC(=O)NCc2ccccc2F)[C@H](OC(=O)NCc2ccccc2F)C[C@@H](C(=O)OC)[C@H]1C(=O)OC)S(=O)(=O)c1ccc(C)cc1,x,x,x,x,x,-1.6%
O=C(Nc1cccc(-c2cn3cccnc3n2)c1)c1cc(Br)ccc1Cl,-5.0%,x,x,x,x,2.1%
C=CCSc1n[nH]c(-c2ccc(OCCC)cc2)n1,0.9%,-0.4%,125.0*,u,50.0*,1.4%
COC(=O)c1cccc(NC(=O)c2ccc(OC)c(Cl)c2)c1,1.2%,-5.9%,64.6,-16.1%,17.2,-2.5%
O=C(Nc1ccccc1Cl)c1cccs1,-18.2%,-5.3%,103.5*,0.1%,27.4*,-13.5%
O=C(c1cccc(OCc2ccccc2)c1)N1CCOCC1,8.7%,-0.2%,41.1,4.0%,12.9*,-5.6%
CCN(Cc1ccccc1)C(=O)Cn1c(=O)n(Cc2ccccc2)c(=O)c2c1c1cc(OC)ccc1n2C,2.8%,x,x,x,x,1.5%
Cc1ccc(-c2cc(C(=O)Nc3cccnc3)[nH]n2)c(O)c1C,0.2%,-4.8%,100.4*,-2.9%,38.8*,4.3%
CC[n+]1c(/C=C/c2ccc(OC(C)=O)c(OC)c2)ccc2ccccc21,-26.7%,-3.1%,61.2*,-1.3%,40.0*,12.4%
CC(=O)Cn1ncc(N2CCCCC2)c(Cl)c1=O,x,0.0%,46.6,-2.1%,20.9*,2.1%
COc1ccccc1NC(=O)C(C)OC(=O)CCSc1ccc(F)cc1 (stereo unspecified),0.3%,x,x,x,x,-1.7%
O=C(Nc1cccc2ncccc12)c1ccc(Br)c([N+](=O)[O-])c1,2.8%,2.4%,17.1,-13.3%,-4.3,1.0%
CC(C)NC(=S)NC(=O)c1ccc(Cl)cc1Cl,-22.2%,-0.3%,1.5,-0.1%,10.1,-9.9%
Nc1cc(N)nc(SCC(=O)Nc2ccccc2)n1,-2.9%,2.6%,11.8,-0.6%,-3.0,1.4%
COc1ccc(C2=CC(c3ccco3)n3ncnc3N2)cc1 (stereo unspecified),10µM*,-4.0%,-5.4,-24.2%,5.8,-17.3%
O=C(CCN1CCN(c2ccccc2F)CC1)Nc1ccccc1F,8.2%,-6.7%,34.4,1.5%,17.8*,-1.4%
OC1CCC2Cc3ccccc3N=C12 (stereo unspecified),x,x,x,-0.3%,x,x
COc1ccc(C2NC(=S)NC(C)=C2C(=O)Nc2ccccn2)cc1 (stereo unspecified),x,-1.5%,34.1*,2.5%,36.3*,2.3%
O=C(CN(Cc1ccco1)C(=O)Cn1nnc(-c2cccs2)n1)NCc1ccccc1,17.8µM*,3.0%,12.1,8.4%,-3.0,6.8%
O=c1[nH]n(Cc2ccccc2)c(=O)c2ccccc12,-29.0%,-5.5%,3.9,2.6%,26.2*,-0.1%
O=Cc1coc2c(ccc3ccccc32)c1=O,28.2µM*,-6.4%,3.9,3.2%,7.8,x
Cc1cc(NC(=O)c2ccoc2C)no1,-31.4%,17.8µM*,24.8,-0.4%,11.0*,-18.8%
C=C(CC1(C(C)NP(=O)(c2ccccc2)c2ccccc2)CC1)c1ccccc1 (stereo unspecified),x,x,x,-1.1%,x,x
Cc1ccc2c(CN(C)Cc3cccc(F)c3)cc(=O)oc2c1C,1.5%,2.2%,55.5,9.6%,22.5*,-1.9%
SMILES,Sm TGR block,LmPK inhibitor,Shiga inhibitor,Giardia FBPA inh,Cycloheximide cs,TbPYK inhibitor
CC(C)OCCCNC(=S)NNC(=O)c1ccc(Cl)c(Cl)c1,8.4%,0.7%,65.7*,5.8%,29.3*,-14.5%
Cc1cc2ncn(C(=O)N3CCC(C)CC3)c2cc1C,-11.0%,3.0%,66.7*,-6.7%,27.9*,-7.4%
Cc1ccc(NC(=O)C(C)N2CCN(C)CC2)cc1S(=O)(=O)N1CCOCC1 (stereo unspecified),-1.4%,x,x,x,x,5.2%
O=C(Nc1ccc(-c2nc3ccccc3o2)cc1)c1cc(-n2cnnc2)ccc1Cl,-1.2%,2.2%,56.0*,-0.3%,22.5*,2.5%
O=C(Nc1cccnc1)c1ccc(NS(=O)(=O)c2cc([N+](=O)[O-])ccc2Cl)cc1,31.6µM*,6.5%,-3.1,-12.5%,-1.7,1.5%
CSc1ccccc1OCc1cc(C(=O)NCCN2CCCc3ccccc32)no1,-20.4%,-1.5%,15.7,-16.0%,33.2*,-2.1%
CC1CCN(C(c2ccc(N(C)C)cc2)c2nnnn2C(C)(C)C)CC1 (stereo unspecified),5.62µM*,-1.7%,-4.6,-1.9%,15.0,u
CC1(C)OCC(CSC2=C(SCC3COC(C)(C)O3)C(=O)c3ncccc3C2=O)O1 (stereo unspecified),x,x,x,1.77µM*,x,x
Cc1cccc(Cn2c(CNS(=O)(=O)c3ccc4c(c3)CCCC4)nc3cccnc32)c1,3.5%,x,x,x,x,3.5%
O=C(CCc1nnc(-c2ccc3c(c2)OCO3)o1)NC(c1ccccn1)C(F)(F)F (stereo unspecified),5.5%,1.0%,63.9*,0.8%,37.9*,1.4%
COC(=O)C1=C(C)N(Cc2ccccc2)C(=S)N[C@H]1c1cccc(C(F)(F)F)c1,-9.3%,-3.6%,27.5*,u,19.3*,-2.7%
C/C(=N/NC(=O)c1ccco1)c1ccc(NC(=O)c2ccc(F)cc2)cc1,-0.8%,2.7%,57.9*,-0.8%,90.1*,-7.7%
Cc1ccc(-c2ccc(CCC(=O)O)o2)cc1,12.6µM*,-4.3%,45.0*,12.9%,38.0*,u
CCc1nc2c(OCCOc3ccc(F)cc3)cccn2c1N(C)C(=O)C(C)C,x,x,x,x,x,0.7%
Cc1occc1C(=O)N/N=C/C1=C(N2CCOCC2)C(=C/c2ccc(Cl)cc2Cl)/CC1,x,x,x,x,x,-2.2%
N/C(Cc1ccc(Cl)cc1Cl)=N\OC(=O)Cc1cccs1,-10.9%,3.1%,51.5*,1.6%,36.4*,-2.6%
Cc1ccc(N(C(=O)c2csnn2)C(C(=O)NC2CCCC2)c2ccccn2)cc1 (stereo unspecified),0.9%,-7.8%,-6.6,-0.7%,-2.6,-0.7%
O=C(Nc1nccs1)c1ccc(Cl)nc1,5.3%,-0.1%,23.1,-11.5%,26.0,0.4%
COC(=O)Cc1c(C)c2ccc(OCc3nn[nH]n3)c(C)c2oc1=O,5.6%,5.5%,26.8,-0.9%,3.4,2.3%
CC(C)C[C@H](NC(=O)[C@H](CCCCN)NC(=O)[C@H](CCC(N)=O)NC(=O)[C@H](Cc1cnc[nH]1)NC(=O)[C@H](Cc1cnc[nH]1)NC(=O)[C@@H](N)C(C)C)C(=O)N[C@H](C(=O)N[C@@H](Cc1ccccc1)C(=O)N[C@@H](Cc1ccccc1)C(=O)N[C@@H](C)C(=O)N[C@@H](CCC(=O)O)C(=O)N[C@@H](CC(=O)O)C(=O)N[C@H](C(=O)NCC(=O)N[C@@H](CO)C(=O)N[C@@H](CC(N)=O)C(=O)N[C@@H](CCCCN)C(=O)O)C(C)C)C(C)C,x,x,-8.6,2.3%,-10.9,x
Cc1ccc(NC(=O)c2ccc(CSc3nnc(C)s3)cc2)c(C)c1,1.6%,1.8%,96.5*,-1.8%,42.9*,2.1%
CCOc1cccc(C2C(C(=O)c3ccco3)=C(O)C(=O)N2Cc2ccncc2)c1 (stereo unspecified),u,-0.2%,12.2,u,16.9*,-3.1%
CC(C)[C@H]1CN=C2N(C[C@H](C)NC(=O)CCC3CCCCC3)[C@H](Cc3ccc(O)cc3)CN21,20µM*,0.7%,12.8,-11.5%,-5.1,-16.5%
O=C(Nc1ccc(F)cc1)Nc1csc2ccccc12,6.1%,4.2%,96.6*,-10.7%,20.8*,-9.5%
